Laboratory results reported in PubChem BioAssay (NCATS).
Results filed as inconclusive are left out. The source made the active and inactive calls. Unless noted, calls come from the whole dose curve; as a rule, active = well fitted curve in the direction sought with a large enough effect; inconclusive = small, poorly fitted or top-dose-only effect, or another doubt; inactive = no such curve, though single readings can be large; an effect the other way counts as inactive or inconclusive.

What was measured:
[1] = target: Lysosomal acid glucosylceramidase (Homo sapiens) (UniProt P04062); test: Glucocerebrosidase-p2 (AID 348; in the data active = potency below about 10 µM; note: potency is the fitted concentration of half-maximal effect); details: purified GBA, blue fluorogenic substrate, 40 min
How it was run: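 Compounds titrated from 0.6 nM upwards against 0.2 nM enzyme in pH 5.9 citric acid/KH2PO4, taurocholate, tween-20; blue fluorogenic substrate 80 uM, 40 min room temperature, stopped and read Ex 365/Em 440 for AC50.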

[2] = target: Cytochrome P450 1A2 (Homo sapiens) (UniProt P05177); test: p450-cyp1a2 (AID 410; calls by dose curve; note: potency is the fitted concentration of half-maximal effect)
How it was run: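 Human CYP1A2 (20nM) demethylated Luciferin-ME at its Km (100uM) in 100mM KPO4. After 10 min compound preincubation, NADPH regeneration ran the reaction 60 min at room temperature. Luciferin was read by luminescence, normalized to 57 uM furafylline.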

[3] = NFAT Signaling Pathway (AID 444; active = well fitted curve in either direction with a large enough effect, not every such curve was filed as active;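 note: carbachol stimulus at about its EC50 of 1 µM final; % is set by controls: 0 for no effect and ±100 for the full control effect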); details: Jurkat NFAT-bla M1, carbachol, beta-lactamase ratio, 5 h; at 7.69 µM (top of the series) unless noted
How it was run: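 Jurkat cells with NFAT-driven β-lactamase reporter and co-expressed M1 receptor, stimulated with carbachol (final 1 uM, ~EC50), compound titration, 5 h at 37 °C. CCF4 loaded 1 h at RT; 460/530 nm ratio gave %activity and AC50.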

[4] = Stat Signaling Pathway (AID 446; active = well fitted curve in either direction with a large enough effect, not every such curve was filed as active;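 note: ME-180 cervical cancer cells given 40 pM IL-6 alongside compound; SIE-controlled beta-lactamase reporter measured as 460/530 nm FRET emission ratio; % is set by controls: 0 for no effect and ±100 for the full control effect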); details: ME-180 SIE beta-lactamase reporter, IL-6 stimulated, 5 h; at 7.69 µM (top of the series) unless noted
How it was run: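 ME-180 cells carrying a SIE-driven beta-lactamase reporter are stimulated with 40 pM IL-6 for 5 h at 37C in the presence of compound. The 460/530 nm FRET substrate ratio is read after 2.5 h at RT. Data are normalised to 300 pM IL-6 and to 125 nM JAK inhibitor controls.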

[5] = target: Glucocorticoid receptor (Homo sapiens) (UniProt P04150); test: GR-GFP Redistribution (AID 450;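 active = compounds whose dose series gives a full or clear partial fitted curve of increased nuclear translocation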; note: potency is the fitted concentration of half-maximal effect); details: U2OS GR-GFP nuclear translocation, laser cytometry, 2 h
[6] = target: Glucocorticoid receptor (Homo sapiens) (UniProt P04150); test: GR-EFC Redistribution (AID 451; calls by dose curve; note: potency is the fitted concentration of half-maximal effect); details: CHO-K1 GR-EFC translocation, beta-gal luminescence, 2 h
How it was run: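 CHO-K1 cells expressing nuclear EA and GR-ED fragments of b-gal; compounds titrated up to 46 uM final, 2 h at 37 C. GR nuclear translocation read as complemented b-gal luminescence after 1 h RT detection.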

[7] = target: Mitogen-activated protein kinase 10 (Mus musculus) (UniProt Q61831); test: JNK3 AlphaScreen Assay (AID 530; active = well fitted curve in either direction with a large enough effect, not every such curve was filed as active;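 note: kinase came from lysate of stimulated human HepG2 cells; signal reports phosphorylation of biotinylated GST-cJun 1-79 at Ser73 with 10 µM ATP; % is set by controls: 0 for no effect and ±100 for the full control effect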)
How it was run: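 qHTS format: compounds tested as titrations against IL-1beta/TNF-alpha-activated HepG2 lysate JNK3 with biotin-GST-cJun substrate and 10 uM ATP at room temperature. Loss of anti-phospho-cJun AlphaScreen signal indicates inhibition.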

[8] = target: 3',5'-cyclic-AMP phosphodiesterase 4B (Homo sapiens) (UniProt Q07343); test: qHTS Assay for Inhibitors of PDE-IV (AID 607; active = well fitted activation curve with a large enough effect in the main read-out, with a control signal flat, not every such curve was filed as active; note: % of control where 0% means no effect)
How it was run: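 HEK293 ACTOne cells with CNG channel (1000/well), endogenous PDE4; membrane potential dye, compounds up to 22.9 uM final. Fluorescence Ex 535/Em 590; RO 20-1724 (100 uM final) as reference.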

[9] = qHTS Assay for Lipid Storage Modulators (AID 1519; calls by dose curve); details: Drosophila S3 cells, BODIPY lipid droplet/cell ratio, laser cytometry, cells loaded with oleic acid; for activity change, negative = inhibition: at 57.5 µM (top of the series)
How it was run: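 Cells seeded at 5,000 per well were treated with compounds over a concentration series and loaded with oleic acid (400 uM, as added). Lipid droplet fluorescence (488 nm excitation, 500-530 nm channel) was read by laser-scanning cytometry and normalized to 20 uM Triacsin C.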

[10] = target: Dual specificity protein kinase CLK4 (Homo sapiens) (UniProt Q9HAZ1); test: qHTS Assay for Inhibitors of CDC-like Kinase 4 (Kinase-Glo Assay) (AID 1770); note: nearly all actives have a fitted effect of over 65% in size; note: potency is the fitted concentration of half-maximal effect
How it was run: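 Luminescent ATP-depletion read-out (Kinase-Glo) after 4.5 h room-temperature reaction of Clk4 (25 nM final) with RS peptide (100 uM) and ATP (1 uM), pH 7.5 Tris buffer with MgCl2 and DTT.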

[11] = target: Dual specificity protein kinase CLK4 (Homo sapiens) (UniProt Q9HAZ1); test: qHTS Assay for Inhibitors of CDC-like Kinase 4 (ADP-FP Assay) (AID 1795); note: nearly all actives have a fitted effect of over 60% in size; note: potency is the fitted concentration of half-maximal effect
How it was run: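 Kinase activity was measured as ADP production using Transcreener orange tracer (4 nM) and ADP antibody (1 ug/mL) fluorescence polarization, with ADP calculated from a calibration curve. The 1 h reaction contained 6.25 nM Clk4, 1 uM ATP and 100 uM RS peptide at pH 7.5 with Mg2+.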

[12] = target: Ubiquitin carboxyl-terminal hydrolase 1 (Homo sapiens) (UniProt O94782); test: Inhibitors of USP1/UAF1: Pilot qHTS (AID 504865);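 note: rhodamine fluorescence freed from ubiquitin-rhodamine substrate followed over time; top concentration of the series differs between compounds; % is set by controls: 0 for no effect and ±100 for the full control effect; nearly all actives have a fitted effect of over 35% in size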
How it was run: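 Deubiquitinase activity followed as kinetic rhodamine fluorescence release from 150 nM Ub-Rho. 1 nM USP1/UAF1 with compound, after 15 min room-temperature preincubation, in HEPES pH 7.8 buffer containing TCEP, EDTA, BSA and Tween-20.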

[13] = target: Cytochrome P450 3A4 (Homo sapiens) (UniProt P08684); test: qHTS Assay for Activators of Cytochrome P450 3A4 (AID 885); note: nearly all actives have a fitted effect of over 65% in size
How it was run: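 Human CYP3A4 (20 nM) with Luciferin-PPXE at 25 uM (its KM) in 200 mM KPO4; 10 min compound preincubation, then NADPH regeneration and 60 min reaction at RT. Luciferin read by luminescence; normalized to 57 uM ketoconazole full inhibition.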

[14] = qHTS Assay for Identification of Small Molecule Agonists for Hypoxia Response Element Signaling Pathway (AID 914; active = well fitted activation curve with a large enough effect in the signal ratio, with a control signal flat, not every such curve was filed as active; the % refers to the signal ratio; note: potency is the fitted concentration of half-maximal effect; for activation: % of control where 0% means no effect); details: ME-180 HRE-bla reporter, beta-lactamase ratio, CoCl2, 17 h; activation: stronger effect = higher value
How it was run: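 HRE-bla ME-180 cells, overnight plating in Opti-MEM with 0.5% dialyzed FBS; cpd titration + EC50 CoCl2, 17 h, 37 degrees Celsius; CCF4 2.5 h RT; 460/530 nm ratio; AC50.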

[15] = AP1 Signaling Pathway (AID 357; active = well fitted curve in either direction with a large enough effect, not every such curve was filed as active; note: % is set by controls: 0 for no effect and ±100 for the full control effect); details: ME-180 (cervical carcinoma) AP-1-bla reporter, EGF-induced, beta-lactamase ratio, 5 h; at 7.69 µM (top of the series) unless noted
How it was run: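 AP-1-bla ME-180 cells with beta-lactamase reporter under AP-1 response element, stimulated with EC50 EGF; compounds titrated, 5 hours at 37 degrees Celsius. CCF4 read at 460/530 nm ratio; positive and negative modulators judged by AC50.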

[16] = target: Dual specificity protein kinase CLK4 (Homo sapiens) (UniProt Q9HAZ1); test: qHTS Assay for Inhibitors of CDC-like Kinase 4 (ADP-Glo Assay) (AID 1771); note: nearly all actives have a fitted effect of over 70% in size; note: potency is the fitted concentration of half-maximal effect
How it was run: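 Clk4 (25 nM) was incubated 1 hr at room temperature with 100 uM RS repeat peptide and 1 uM ATP in buffer with 2 mM MgCl2, 0.5 mM EGTA, 2.5 mM DTT. ADP formed was quantified by ADP-Glo luminescence.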

[17] = measured here: cell count channel max response
[18] = measured here: lipid channel max response

Cytochrome P450 1A2 (Homo sapiens), sequence (P05177 whole entry, looked up): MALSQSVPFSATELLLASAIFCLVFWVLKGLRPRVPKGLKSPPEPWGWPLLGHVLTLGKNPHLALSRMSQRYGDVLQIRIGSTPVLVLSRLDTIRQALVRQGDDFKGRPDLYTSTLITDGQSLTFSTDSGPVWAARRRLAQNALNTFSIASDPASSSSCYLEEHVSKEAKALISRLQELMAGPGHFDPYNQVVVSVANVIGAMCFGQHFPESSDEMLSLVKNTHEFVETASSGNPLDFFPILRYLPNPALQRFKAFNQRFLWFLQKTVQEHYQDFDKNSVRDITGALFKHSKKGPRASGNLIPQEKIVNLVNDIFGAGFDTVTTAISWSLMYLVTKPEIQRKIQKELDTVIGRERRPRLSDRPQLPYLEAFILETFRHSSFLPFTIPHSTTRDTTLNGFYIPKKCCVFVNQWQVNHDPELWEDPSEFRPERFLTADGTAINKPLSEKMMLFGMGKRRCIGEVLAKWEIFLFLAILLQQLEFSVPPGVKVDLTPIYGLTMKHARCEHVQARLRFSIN
Lysosomal acid glucosylceramidase (Homo sapiens), sequence (P04062 whole entry, looked up): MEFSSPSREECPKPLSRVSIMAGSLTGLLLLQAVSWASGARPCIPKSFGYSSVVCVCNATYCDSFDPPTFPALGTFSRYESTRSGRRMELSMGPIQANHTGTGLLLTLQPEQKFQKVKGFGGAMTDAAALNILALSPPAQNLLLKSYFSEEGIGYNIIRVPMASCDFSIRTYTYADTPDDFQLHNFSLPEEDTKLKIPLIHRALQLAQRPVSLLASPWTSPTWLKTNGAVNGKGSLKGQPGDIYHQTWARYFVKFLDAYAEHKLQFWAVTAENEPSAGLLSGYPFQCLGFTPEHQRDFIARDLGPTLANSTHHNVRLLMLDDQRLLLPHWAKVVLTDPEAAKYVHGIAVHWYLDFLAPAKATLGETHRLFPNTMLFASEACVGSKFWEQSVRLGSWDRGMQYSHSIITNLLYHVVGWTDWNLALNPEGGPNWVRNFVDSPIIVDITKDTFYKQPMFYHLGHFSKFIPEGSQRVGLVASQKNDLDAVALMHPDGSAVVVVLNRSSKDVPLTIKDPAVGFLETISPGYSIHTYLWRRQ
3',5'-cyclic-AMP phosphodiesterase 4B (Homo sapiens), sequence (Q07343 whole entry, looked up): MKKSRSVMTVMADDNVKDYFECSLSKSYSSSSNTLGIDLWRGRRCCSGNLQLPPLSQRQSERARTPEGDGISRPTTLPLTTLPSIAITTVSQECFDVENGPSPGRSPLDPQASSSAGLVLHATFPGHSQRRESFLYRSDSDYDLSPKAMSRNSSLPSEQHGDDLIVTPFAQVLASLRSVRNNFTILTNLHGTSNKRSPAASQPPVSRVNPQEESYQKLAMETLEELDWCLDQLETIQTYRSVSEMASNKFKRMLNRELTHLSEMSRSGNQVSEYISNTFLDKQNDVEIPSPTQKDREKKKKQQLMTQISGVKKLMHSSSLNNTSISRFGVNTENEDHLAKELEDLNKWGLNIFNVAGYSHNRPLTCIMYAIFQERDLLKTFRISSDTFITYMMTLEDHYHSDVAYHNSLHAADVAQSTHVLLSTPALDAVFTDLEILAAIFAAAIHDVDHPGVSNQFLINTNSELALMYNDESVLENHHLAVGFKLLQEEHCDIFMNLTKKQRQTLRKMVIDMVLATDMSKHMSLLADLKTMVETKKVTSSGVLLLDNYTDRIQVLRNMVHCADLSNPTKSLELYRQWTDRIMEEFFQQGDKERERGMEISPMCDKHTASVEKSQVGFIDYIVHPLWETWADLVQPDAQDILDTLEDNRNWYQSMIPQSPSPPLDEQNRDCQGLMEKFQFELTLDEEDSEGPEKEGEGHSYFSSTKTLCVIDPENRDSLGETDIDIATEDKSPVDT
Cytochrome P450 3A4 (Homo sapiens), sequence (P08684 whole entry, looked up): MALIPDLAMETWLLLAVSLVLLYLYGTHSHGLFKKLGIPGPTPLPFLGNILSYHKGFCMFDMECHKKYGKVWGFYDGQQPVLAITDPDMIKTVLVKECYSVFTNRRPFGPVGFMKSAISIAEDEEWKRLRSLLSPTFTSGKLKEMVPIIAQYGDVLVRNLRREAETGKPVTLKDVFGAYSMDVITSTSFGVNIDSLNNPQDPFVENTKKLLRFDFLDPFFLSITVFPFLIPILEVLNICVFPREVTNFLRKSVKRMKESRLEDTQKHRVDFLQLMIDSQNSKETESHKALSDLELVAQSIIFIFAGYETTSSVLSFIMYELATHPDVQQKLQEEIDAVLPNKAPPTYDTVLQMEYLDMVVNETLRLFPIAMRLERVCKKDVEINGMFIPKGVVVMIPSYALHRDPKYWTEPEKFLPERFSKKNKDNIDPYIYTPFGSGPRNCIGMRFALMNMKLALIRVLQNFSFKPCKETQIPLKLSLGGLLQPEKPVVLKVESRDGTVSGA
Ubiquitin carboxyl-terminal hydrolase 1 (Homo sapiens), sequence (O94782 whole entry, looked up): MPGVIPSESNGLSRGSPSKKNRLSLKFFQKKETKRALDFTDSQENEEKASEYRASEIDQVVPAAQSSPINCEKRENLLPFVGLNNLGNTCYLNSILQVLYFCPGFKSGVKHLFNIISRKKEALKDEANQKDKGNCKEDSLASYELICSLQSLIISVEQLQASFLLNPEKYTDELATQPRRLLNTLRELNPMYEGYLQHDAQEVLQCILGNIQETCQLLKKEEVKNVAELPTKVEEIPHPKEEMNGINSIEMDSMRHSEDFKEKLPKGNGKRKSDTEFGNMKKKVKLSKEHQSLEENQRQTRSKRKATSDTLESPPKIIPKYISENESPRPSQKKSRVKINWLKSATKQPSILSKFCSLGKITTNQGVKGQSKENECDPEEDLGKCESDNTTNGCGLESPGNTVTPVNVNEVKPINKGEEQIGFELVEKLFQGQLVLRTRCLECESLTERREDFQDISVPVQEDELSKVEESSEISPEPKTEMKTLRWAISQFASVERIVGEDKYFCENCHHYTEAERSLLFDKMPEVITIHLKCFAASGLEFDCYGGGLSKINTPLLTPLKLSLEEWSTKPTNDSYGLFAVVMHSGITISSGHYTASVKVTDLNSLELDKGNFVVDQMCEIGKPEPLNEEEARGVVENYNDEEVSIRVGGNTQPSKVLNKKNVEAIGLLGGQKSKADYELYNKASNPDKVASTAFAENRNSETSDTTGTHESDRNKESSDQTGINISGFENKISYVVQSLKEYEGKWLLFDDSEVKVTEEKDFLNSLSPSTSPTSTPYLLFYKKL
Dual specificity protein kinase CLK4 (Homo sapiens), sequence (Q9HAZ1 whole entry, looked up): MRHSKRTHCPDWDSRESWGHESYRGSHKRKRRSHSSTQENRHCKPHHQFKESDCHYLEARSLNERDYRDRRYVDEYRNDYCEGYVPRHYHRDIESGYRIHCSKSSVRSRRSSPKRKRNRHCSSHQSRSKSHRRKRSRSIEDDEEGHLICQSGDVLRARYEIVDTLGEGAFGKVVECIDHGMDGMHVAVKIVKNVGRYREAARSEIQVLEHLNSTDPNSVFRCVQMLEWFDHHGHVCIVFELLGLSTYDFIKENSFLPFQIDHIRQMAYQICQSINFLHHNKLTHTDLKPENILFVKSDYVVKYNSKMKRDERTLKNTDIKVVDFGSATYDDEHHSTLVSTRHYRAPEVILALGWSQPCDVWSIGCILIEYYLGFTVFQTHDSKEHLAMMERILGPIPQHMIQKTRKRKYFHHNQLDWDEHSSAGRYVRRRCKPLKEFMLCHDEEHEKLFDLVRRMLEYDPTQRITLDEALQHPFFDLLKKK
Glucocorticoid receptor (Homo sapiens), sequence (P04150 whole entry, looked up, the tested form may be a part): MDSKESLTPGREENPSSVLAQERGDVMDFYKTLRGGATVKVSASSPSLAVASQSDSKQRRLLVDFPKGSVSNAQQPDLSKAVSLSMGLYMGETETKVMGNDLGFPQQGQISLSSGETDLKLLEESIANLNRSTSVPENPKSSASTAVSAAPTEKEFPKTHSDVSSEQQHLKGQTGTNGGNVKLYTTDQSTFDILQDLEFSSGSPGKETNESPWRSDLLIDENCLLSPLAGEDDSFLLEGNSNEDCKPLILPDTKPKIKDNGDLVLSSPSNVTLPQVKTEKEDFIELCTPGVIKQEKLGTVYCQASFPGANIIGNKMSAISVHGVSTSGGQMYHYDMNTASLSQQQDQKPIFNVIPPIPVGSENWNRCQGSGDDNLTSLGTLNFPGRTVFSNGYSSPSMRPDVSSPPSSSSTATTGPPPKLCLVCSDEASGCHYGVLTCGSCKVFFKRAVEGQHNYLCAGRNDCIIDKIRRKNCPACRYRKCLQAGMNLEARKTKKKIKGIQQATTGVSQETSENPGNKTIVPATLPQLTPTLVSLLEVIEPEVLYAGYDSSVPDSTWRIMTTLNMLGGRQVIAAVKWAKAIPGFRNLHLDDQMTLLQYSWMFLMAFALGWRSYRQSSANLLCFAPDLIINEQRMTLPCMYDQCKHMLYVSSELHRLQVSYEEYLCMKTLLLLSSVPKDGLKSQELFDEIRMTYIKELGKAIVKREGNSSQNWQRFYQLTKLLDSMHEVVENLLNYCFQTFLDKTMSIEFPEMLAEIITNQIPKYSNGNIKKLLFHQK

| SMILES | Potency [1] | Potency [2] | activity change, negative = inhibition [3] | activity, negative = inhibition [4] | Potency [5] | Potency [6] | Potency [7] | Potency [8] | activity change, negative = inhibition [9] | max response [9, 17] [%] | max response [9, 18] [%] | Potency [10] | Potency [11] | Potency [12] | Potency [13] | activation [14] | activity change, negative = inhibition [15] | Potency [16] | Potency [14] |
| --- | --- | --- | --- | --- | --- | --- | --- | --- | --- | --- | --- | --- | --- | --- | --- | --- | --- | --- | --- |
| CN1CCN(c2ncc3ncc(=O)n(-c4ccccc4)c3n2)CC1 | > 11.4 µM (inactive) | 2.51 µM (active) | -18.4% (inactive) | -9.93% (inactive) | > 9.22 µM (inactive) | > 46 µM (inactive) | inactive | inactive | 4.96% (inactive) | 21.7 | 23.9 | inactive | inactive | inactive |  |  |  |  |  |
| COc1cccc(Nc2ncc3nc(C)c(=O)n(-c4ccccc4)c3n2)c1 | > 11.4 µM (inactive) | 5.01 µM (active) | 11.1% (inactive) | -20.1% (inactive) | > 9.22 µM (inactive) | > 46 µM (inactive) | inactive | inactive | -6.79% (inactive) | -3.12 | -13.9 | 10 µM (active) | 1.58 µM (active) | inactive | inactive |  |  |  |  |
| FC(F)(F)c1ccccc1-c1ccc2ncnc(NCCN3CCOCC3)c2c1 | 8.84 µM (active) |  | 10.2% (inactive) | -13.9% (inactive) | > 46 µM (inactive) | > 46 µM (inactive) | inactive |  | -5.53% (inactive) | 3.86 | -2.12 | inactive | inactive | inactive |  | -0.346% (inactive) |  |  |  |
| COCCn1c(=O)c(C)nc2cnc(Nc3cccc(OC)c3)nc21 | > 11.4 µM (inactive) | 1 µM (active) | 5.07% (inactive) | -7.83% (inactive) | > 9.22 µM (inactive) | > 46 µM (inactive) | inactive | inactive | -6.39% (inactive) | -14.8 | -22.1 | 15.8 µM (active) |  | inactive | inactive |  | 7.44% (inactive) | 25.1 µM (active) |  |
| O=c1c(-c2ccccc2)nc2cnc(Oc3cccc(Cl)c3)nc2n1C[C@H]1CCCO1 | > 11.4 µM (inactive) |  | -8.22% (inactive) | -8.43% (inactive) | > 9.22 µM (inactive) | > 46 µM (inactive) | inactive |  | -16.5% (inactive) | 18.2 | -2.39 | inactive | inactive | inactive |  |  |  | inactive |  |
| O=c1c(-c2ccc(F)cc2)nc2cnc(N3CCNCC3)nc2n1Cc1cccs1 | > 11.4 µM (inactive) | 10 µM (active) | 200% [activator] (active) |  | > 9.22 µM (inactive) | > 46 µM (inactive) |  | inactive | 1.91% (inactive) | 8.56 | 9.26 | inactive | inactive | inactive | inactive |  |  |  | 2.51 µM (active) |
| COc1ccccc1-c1ccc2ncnc(NC3CC3)c2c1 | > 11.4 µM (inactive) |  | -1.81% (inactive) | -18.1% (inactive) | > 46 µM (inactive) | > 46 µM (inactive) | inactive |  | -9.29% (inactive) | -20.8 | -29.7 | 11.2 µM (active) | 12.6 µM (active) | inactive |  |  |  | 14.1 µM (active) |  |
